From ChEMBL document CHEMBL3988442, “University of Dundee, Small-Polar-MMV Screening Library” (2021)

Legend:
[1] = biological target: T1, Aspartate--tRNA(Asp/Asn) ligase (Mycobacterium tuberculosis (strain ATCC 25618 / H37Rv)) (UniProt P9WFW3); test: Assay for Asp RNA synthetase-1 from Mycobacterium tuberculosis; type: functional; parameters: scale not given: direction of the effect not stated beside the values; conditions: 30 µM; also: in the data most compounds retested in dose-response had high values
T1 sequence (whole entry): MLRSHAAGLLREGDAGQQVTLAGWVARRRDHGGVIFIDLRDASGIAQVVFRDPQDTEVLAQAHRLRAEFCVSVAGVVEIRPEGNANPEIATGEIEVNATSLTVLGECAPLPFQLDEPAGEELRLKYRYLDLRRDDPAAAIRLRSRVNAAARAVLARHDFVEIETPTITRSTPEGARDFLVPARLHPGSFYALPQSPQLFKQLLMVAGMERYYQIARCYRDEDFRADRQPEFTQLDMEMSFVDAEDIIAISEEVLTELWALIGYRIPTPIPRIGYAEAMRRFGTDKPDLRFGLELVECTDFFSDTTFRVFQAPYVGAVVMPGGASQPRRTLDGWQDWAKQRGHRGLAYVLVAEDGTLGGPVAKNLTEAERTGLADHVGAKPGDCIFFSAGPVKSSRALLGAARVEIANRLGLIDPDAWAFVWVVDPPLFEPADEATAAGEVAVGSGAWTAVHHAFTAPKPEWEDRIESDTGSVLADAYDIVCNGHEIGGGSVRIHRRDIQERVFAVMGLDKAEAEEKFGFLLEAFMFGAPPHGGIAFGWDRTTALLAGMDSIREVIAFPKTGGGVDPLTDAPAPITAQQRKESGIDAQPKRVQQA

[2] = biological target: Shiga toxin 2 (Escherichia coli O157:H7) (UniProt P09385+P09386); test: E. coli 0.157:H7 Shiga Toxin SOP - stx2 screening assay; type: functional; parameters: scale not given: direction of the effect not stated beside the values; conditions: 30 µM

**Q.** What does the source list for `Cc1cccc(CN2CCC3(CCN(Cc4ccccn4)C3)C2=O)c1` (centres undefined)?
**A.** Percent Effect [1]: 0.956%; Percent Effect [2]: -19.6%

**Q.** Which Percent Effect [1] does the source give for `COC(=O)c1ccc(N2CCN(C(=O)c3ccncc3)C(C)C2)cc1` (centres undefined) here?
**A.** -2.26%

**Q.** And the Percent Effect [2]?
**A.** -11.4%

**Q.** What does the source list for `O=C(C1CCC1)N1CCC2(COCc3cnc(N4CCOCC4)nc32)C1` (centres undefined)?
**A.** Percent Effect [1]: 2.45%; Percent Effect [2]: -34.1%

**Q.** `Cc1nn(C)c(N2CCOCC2)c1CNC(C)c1cccnc1` (centres undefined) was tested. Which Percent Effect [1] did it give?
**A.** -8.69%

**Q.** And the Percent Effect [2]?
**A.** 9.24%

**Q.** `CN1CC(c2ccccc2)CC2(CCN(CC(=O)N(C)C)CC2)C1` (centres undefined) was tested. Which Percent Effect [1] did it give?
**A.** -3.52%

**Q.** What about the Percent Effect [2] of the same molecule?
**A.** 15.8%

**Q.** What does the source list for `Cc1ccc2c(c1)c(CNC(=O)C1CCN(C(C)C)CC1)nn2C`?
**A.** Percent Effect [1]: -0.814%; Percent Effect [2]: -2.96%

**Q.** With `CCN1CCn2c(C)cnc2C12CCN(C(=O)c1ccc(Cl)cc1)CC2` as the molecule, how does the Percent Effect [1] read?
**A.** 2.04%

**Q.** What about the Percent Effect [2] of the same molecule?
**A.** 8.49%

**Q.** `COc1c(C2CCCN2C(=O)c2cncnc2C)c(C)nn1C` (centres undefined) was tested. Which Percent Effect [1] did it give?
**A.** 4.44%

**Q.** What about the Percent Effect [2] of the same molecule?
**A.** -11.2%

**Q.** For `Cc1nn(C)c2c(N3CCN(C(=O)C4CCC4)CC3)ncnc12`, which Percent Effect [1] is on record?
**A.** -3.19%

**Q.** What about the Percent Effect [2] of the same molecule?
**A.** -37.9%

**Q.** Which Percent Effect [1] does the source give for `Cn1cc(CCNC(=O)NCc2nnc3n2CCC3)cn1` here?
**A.** -2%

**Q.** And the Percent Effect [2]?
**A.** 5.89%

**Q.** Which results are given for `COc1cc(CN(C(=O)Nc2cccnc2OC)C2CC2)ccc1O`?
**A.** Percent Effect [1]: -2.28%; Percent Effect [2]: 11.9%

**Q.** Which results are given for `Cc1nc(O)cc(C2CCN(Cc3cccc(F)c3F)C2)n1` (centres undefined)?
**A.** Percent Effect [1]: -1.21%; Percent Effect [2]: -17.9%

**Q.** Which results are given for `Cc1cnn(CCC(=O)N2CCCC(c3nc(C)no3)C2)c1` (centres undefined)?
**A.** Percent Effect [1]: 4.08%; Percent Effect [2]: 3.29%

**Q.** For `CCc1ncncc1C(=O)N1CCCN(Cc2ccc(C)cc2)CC1`, which Percent Effect [1] is on record?
**A.** 7.33%

**Q.** What about the Percent Effect [2] of the same molecule?
**A.** 16.1%

**Q.** With `NC(=O)N1CC[C@H](O)[C@@H]1Cc1cccnc1` as the molecule, how does the Percent Effect [1] read?
**A.** 1.51%

**Q.** What about the Percent Effect [2] of the same molecule?
**A.** 0.815%

**Q.** With `CC(C)NC(=O)N1CCC2(C1)CN(c1ccsc1)C(=O)CN2C` (centres undefined) as the molecule, how does the Percent Effect [1] read?
**A.** 11.4%

**Q.** What about the Percent Effect [2] of the same molecule?
**A.** -17.6%

**Q.** `O=C(NCC(O)CN1CCc2ccccc2C1)Nc1cccnc1` (centres undefined) was tested. Which Percent Effect [1] did it give?
**A.** -0.98%

**Q.** And the Percent Effect [2]?
**A.** -22.8%

**Q.** Which Percent Effect [1] does the source give for `CCN1CCn2nc(CCC(=O)N3CCCC3)cc2C1` here?
**A.** -0.386%

**Q.** And the Percent Effect [2]?
**A.** -5.54%

**Q.** What does the source list for `CC(C)c1nc2c(n1C)CCN(Cc1nc(-c3cccs3)no1)C2`?
**A.** Percent Effect [1]: -1.02%; Percent Effect [2]: -0.957%

**Q.** Which Percent Effect [1] does the source give for `CC(=O)Nc1cccc(OCCNC(=O)N(C)Cc2ccco2)c1` here?
**A.** -1.02%

**Q.** And the Percent Effect [2]?
**A.** -16.7%

**Q.** How did the Percent Effect [1] turn out when `CC(=O)c1ccccc1C(=O)NCC1(CO)CC1` was run?
**A.** 2.82%

**Q.** What about the Percent Effect [2] of the same molecule?
**A.** -19.8%

**Q.** `O=C(CCc1cccs1)N1CCCCC1Cn1cccn1` (centres undefined) was tested. Which Percent Effect [1] did it give?
**A.** -2.77%

**Q.** And the Percent Effect [2]?
**A.** 1.06%

**Q.** What does the source list for `Cn1cc(-c2csc(N3CCOCC3)n2)cn1`?
**A.** Percent Effect [1]: 2.54%; Percent Effect [2]: -13%

**Q.** With `Cn1cnnc1S(=O)(=O)C1CCN(S(=O)(=O)c2c(Cl)cccc2Cl)CC1` as the molecule, how does the Percent Effect [1] read?
**A.** -0.575%

**Q.** And the Percent Effect [2]?
**A.** 0.759%

**Q.** What does the source list for `CS(=O)(=O)CCC(=O)Nc1cnn(-c2ccccc2Cl)c1`?
**A.** Percent Effect [1]: -3.18%; Percent Effect [2]: -52.3%

**Q.** For `COc1cc(CNCc2c(C(C)C)nn(C)c2N(C)C)ccn1`, which Percent Effect [1] is on record?
**A.** 0.522%

**Q.** What about the Percent Effect [2] of the same molecule?
**A.** 22.2%

**Q.** `O=C(C1CCOCC1)N1C[C@@H]2[C@@H](C1)OCC(=O)N2Cc1ccncc1` was tested. Which Percent Effect [1] did it give?
**A.** -2.99%

**Q.** What about the Percent Effect [2] of the same molecule?
**A.** -3.94%

**Q.** With `CC(=O)NC1CCCN(C(=O)NCc2cccnc2-n2cccn2)C1` (centres undefined) as the molecule, how does the Percent Effect [1] read?
**A.** -3.6%

**Q.** And the Percent Effect [2]?
**A.** -14.7%

**Q.** Which Percent Effect [1] does the source give for `NC(=O)N1CCC2(CC1)CN(Cc1cccnc1)C(=O)CO2` here?
**A.** 0.66%

**Q.** What about the Percent Effect [2] of the same molecule?
**A.** -1.38%

**Q.** How did the Percent Effect [1] turn out when `COc1cccc(OC)c1CN1CCC2(CC(Nc3ccncn3)C2)C1` (centres undefined) was run?
**A.** 3.04%

**Q.** And the Percent Effect [2]?
**A.** 0.472%

**Q.** `CCc1cc(C)c(C(=O)N2CCCC2CC(=O)c2cnn(C)c2)o1` (centres undefined) was tested. Which Percent Effect [1] did it give?
**A.** -2.02%

**Q.** What about the Percent Effect [2] of the same molecule?
**A.** 19.9%

**Q.** How did the Percent Effect [1] turn out when `COc1ccc(NC(=O)CCc2c(C)nc3cc(O)nn3c2C)cn1` was run?
**A.** -0.607%

**Q.** What about the Percent Effect [2] of the same molecule?
**A.** -81.2%

**Q.** What does the source list for `NC(=O)c1ccc(OCC(=O)N2CCCC(n3cccn3)C2)cc1` (centres undefined)?
**A.** Percent Effect [1]: -4.7%; Percent Effect [2]: 26%

**Q.** What does the source list for `O=C(c1ccc[nH]1)N1CCCC2(CCN(c3ccsc3)C2=O)C1` (centres undefined)?
**A.** Percent Effect [1]: 3.37%; Percent Effect [2]: 3.06%

**Q.** Which Percent Effect [1] does the source give for `CC(C)(O)CN1CCN(C(=O)c2cccnc2O)CC1` here?
**A.** -6.95%

**Q.** What about the Percent Effect [2] of the same molecule?
**A.** 9.08%

**Q.** `CC(C)c1cc(NCC(O)CO)n2nccc2n1` (centres undefined) was tested. Which Percent Effect [1] did it give?
**A.** -1.68%

**Q.** What about the Percent Effect [2] of the same molecule?
**A.** -0.898%

**Q.** How did the Percent Effect [1] turn out when `COCCn1cc(C(=O)N2CCCC2c2cccc(F)c2)ccc1=O` (centres undefined) was run?
**A.** 0.301%

**Q.** And the Percent Effect [2]?
**A.** -4.86%
